According to the supplement of paper PMC10849652:
The full data set covers some 7,900 targets. This sample favours those with a hit. About 0.6% of all pairs of compound and target were hits. Unmarked numbers belong to inactive results.

Compound: CC1=C(SC2=C1C(=N[C@H](C3=NN=C(N32)C)CC(=O)N)C4=CC=C(C=C4)Cl)C
Assay: log2 fold change, soluble protein after heating vs DMSO (PISA); higher = thermal stabilisation; K562 cells, 10 uM, 30 min; active = over 0.2 and 3.5 SD of the protein, either way, in both replicates (recomputed)
Procedure, shortened: (§1)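 K562 cells at 2×10^6 cells/mL were exposed to 10 μM compound for 30 min, then aliquots were heated for 3 min across 48°C-58°C, pooled, and extracted in PBS containing 0.5% NP-40 at 4°C. The supernatant after 21,000xg for 90 min was taken as soluble protein and measured by TMTpro 16plex LC-MS/MS with channel sums equalised. Thermal stability is reported relative to control samples, with values from duplicates. Fold changes are given on a log2 scale.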

Sequence of UniProt Q15021 (Q15021 whole entry, looked up): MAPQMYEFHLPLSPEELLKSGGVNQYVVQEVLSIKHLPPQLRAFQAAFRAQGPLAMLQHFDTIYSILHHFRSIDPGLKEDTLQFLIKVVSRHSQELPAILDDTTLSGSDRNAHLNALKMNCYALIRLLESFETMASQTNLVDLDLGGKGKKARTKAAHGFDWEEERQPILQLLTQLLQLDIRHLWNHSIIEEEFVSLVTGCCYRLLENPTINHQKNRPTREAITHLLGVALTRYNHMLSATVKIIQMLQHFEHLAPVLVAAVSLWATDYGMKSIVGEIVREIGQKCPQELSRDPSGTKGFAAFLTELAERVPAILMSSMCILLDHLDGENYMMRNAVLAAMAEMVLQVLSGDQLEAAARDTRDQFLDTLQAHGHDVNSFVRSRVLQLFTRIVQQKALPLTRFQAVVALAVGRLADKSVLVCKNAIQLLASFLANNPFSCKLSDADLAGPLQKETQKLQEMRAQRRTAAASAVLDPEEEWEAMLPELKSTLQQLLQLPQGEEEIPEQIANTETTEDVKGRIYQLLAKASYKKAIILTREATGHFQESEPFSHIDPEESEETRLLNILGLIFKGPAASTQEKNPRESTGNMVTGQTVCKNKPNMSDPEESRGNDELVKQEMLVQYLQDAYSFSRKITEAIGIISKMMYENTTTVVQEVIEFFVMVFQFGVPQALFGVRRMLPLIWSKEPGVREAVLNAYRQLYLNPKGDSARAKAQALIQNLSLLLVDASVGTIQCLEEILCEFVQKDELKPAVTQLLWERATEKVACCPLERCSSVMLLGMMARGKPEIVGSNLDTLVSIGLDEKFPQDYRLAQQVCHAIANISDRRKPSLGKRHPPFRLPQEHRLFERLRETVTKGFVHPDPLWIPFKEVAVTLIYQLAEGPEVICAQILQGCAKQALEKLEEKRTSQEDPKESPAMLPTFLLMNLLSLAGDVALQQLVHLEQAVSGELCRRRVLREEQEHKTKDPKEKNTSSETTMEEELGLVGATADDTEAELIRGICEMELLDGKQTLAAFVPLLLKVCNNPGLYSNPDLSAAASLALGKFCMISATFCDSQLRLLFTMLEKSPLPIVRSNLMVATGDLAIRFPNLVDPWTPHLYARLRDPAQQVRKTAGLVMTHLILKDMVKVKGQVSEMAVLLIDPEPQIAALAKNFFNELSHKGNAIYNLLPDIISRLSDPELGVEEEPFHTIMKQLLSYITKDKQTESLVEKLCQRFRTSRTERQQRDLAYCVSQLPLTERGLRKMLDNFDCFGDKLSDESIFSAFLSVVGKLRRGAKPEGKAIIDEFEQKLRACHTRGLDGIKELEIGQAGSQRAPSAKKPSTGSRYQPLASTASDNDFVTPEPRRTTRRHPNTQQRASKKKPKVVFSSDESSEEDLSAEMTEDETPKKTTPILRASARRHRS
Sequence of UniProt Q9Y2X3 (Q9Y2X3 whole entry, looked up): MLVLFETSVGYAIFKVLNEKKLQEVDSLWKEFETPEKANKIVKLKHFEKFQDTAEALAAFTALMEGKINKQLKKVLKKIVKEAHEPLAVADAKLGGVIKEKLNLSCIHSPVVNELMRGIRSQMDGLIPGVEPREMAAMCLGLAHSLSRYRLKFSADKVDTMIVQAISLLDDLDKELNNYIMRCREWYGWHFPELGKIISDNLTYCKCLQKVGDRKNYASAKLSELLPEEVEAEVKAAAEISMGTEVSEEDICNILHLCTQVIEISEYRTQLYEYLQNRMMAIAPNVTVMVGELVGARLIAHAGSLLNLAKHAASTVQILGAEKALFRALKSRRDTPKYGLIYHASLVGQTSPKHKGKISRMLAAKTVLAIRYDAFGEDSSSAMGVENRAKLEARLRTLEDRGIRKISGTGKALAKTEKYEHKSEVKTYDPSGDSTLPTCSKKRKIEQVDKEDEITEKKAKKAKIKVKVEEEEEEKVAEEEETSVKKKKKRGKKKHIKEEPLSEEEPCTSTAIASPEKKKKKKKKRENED
Sequence of UniProt O95747 (O95747 whole entry, looked up): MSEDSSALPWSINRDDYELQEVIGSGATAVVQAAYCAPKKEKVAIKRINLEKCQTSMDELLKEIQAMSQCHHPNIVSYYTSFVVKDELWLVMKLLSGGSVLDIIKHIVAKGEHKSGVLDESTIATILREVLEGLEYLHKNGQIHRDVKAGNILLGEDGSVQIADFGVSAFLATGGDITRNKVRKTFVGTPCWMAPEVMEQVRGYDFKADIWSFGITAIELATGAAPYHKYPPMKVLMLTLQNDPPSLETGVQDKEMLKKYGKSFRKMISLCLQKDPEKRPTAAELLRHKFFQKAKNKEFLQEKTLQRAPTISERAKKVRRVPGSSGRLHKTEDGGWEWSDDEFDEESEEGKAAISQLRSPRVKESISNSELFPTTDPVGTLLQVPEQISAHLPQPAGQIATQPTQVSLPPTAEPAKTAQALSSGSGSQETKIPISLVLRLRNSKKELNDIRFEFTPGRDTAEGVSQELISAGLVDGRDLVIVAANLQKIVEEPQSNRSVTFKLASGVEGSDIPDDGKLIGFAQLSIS
Sequence of UniProt Q8N573 (Q8N573 whole entry, looked up): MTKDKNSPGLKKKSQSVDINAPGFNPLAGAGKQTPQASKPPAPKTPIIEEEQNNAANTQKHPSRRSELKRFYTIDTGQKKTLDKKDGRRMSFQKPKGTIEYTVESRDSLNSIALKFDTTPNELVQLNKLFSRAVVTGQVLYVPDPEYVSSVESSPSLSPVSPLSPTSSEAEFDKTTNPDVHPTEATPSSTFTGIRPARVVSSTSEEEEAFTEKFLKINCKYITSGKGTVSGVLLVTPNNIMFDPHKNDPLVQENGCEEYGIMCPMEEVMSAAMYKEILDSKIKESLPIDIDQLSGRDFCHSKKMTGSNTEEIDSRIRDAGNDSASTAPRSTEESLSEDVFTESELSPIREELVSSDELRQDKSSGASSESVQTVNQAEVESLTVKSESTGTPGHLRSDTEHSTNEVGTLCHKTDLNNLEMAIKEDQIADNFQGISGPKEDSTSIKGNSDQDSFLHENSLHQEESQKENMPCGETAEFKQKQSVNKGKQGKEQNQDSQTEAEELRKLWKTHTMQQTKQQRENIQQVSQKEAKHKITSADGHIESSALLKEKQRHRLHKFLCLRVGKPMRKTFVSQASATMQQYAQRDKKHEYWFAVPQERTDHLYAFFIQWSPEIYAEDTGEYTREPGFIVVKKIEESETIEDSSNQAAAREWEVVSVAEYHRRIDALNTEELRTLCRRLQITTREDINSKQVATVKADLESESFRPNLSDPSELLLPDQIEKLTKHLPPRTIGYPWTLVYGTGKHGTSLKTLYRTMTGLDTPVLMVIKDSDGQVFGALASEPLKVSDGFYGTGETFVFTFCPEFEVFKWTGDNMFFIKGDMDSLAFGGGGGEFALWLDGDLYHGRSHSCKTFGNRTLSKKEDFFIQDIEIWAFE
Sequence of UniProt Q13469 (Q13469 whole entry, looked up): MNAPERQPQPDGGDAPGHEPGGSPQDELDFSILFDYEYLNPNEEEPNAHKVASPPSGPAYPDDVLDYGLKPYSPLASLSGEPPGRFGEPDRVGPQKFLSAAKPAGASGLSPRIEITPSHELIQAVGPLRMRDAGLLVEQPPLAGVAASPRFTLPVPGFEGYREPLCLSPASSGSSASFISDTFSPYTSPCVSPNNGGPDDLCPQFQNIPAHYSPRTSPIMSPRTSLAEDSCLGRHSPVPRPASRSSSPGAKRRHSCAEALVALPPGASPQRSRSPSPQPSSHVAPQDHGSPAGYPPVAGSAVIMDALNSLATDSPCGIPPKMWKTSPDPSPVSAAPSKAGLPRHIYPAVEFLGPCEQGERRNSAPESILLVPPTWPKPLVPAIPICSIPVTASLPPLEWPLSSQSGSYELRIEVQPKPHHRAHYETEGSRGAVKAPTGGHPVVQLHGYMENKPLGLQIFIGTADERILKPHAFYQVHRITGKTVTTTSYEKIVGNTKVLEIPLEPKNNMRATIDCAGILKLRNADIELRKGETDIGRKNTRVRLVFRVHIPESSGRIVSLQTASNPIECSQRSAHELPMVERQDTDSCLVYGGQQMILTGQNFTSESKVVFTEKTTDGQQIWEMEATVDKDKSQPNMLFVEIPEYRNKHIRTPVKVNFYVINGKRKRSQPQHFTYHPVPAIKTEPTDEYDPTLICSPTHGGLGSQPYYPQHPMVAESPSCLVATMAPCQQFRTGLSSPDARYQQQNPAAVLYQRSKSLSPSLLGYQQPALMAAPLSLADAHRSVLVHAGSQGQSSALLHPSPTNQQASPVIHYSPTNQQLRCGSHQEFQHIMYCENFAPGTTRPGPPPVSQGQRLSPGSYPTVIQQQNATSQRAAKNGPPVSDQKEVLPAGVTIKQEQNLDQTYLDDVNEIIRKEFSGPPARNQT
Sequence of UniProt Q9HAN9 (Q9HAN9 whole entry, looked up): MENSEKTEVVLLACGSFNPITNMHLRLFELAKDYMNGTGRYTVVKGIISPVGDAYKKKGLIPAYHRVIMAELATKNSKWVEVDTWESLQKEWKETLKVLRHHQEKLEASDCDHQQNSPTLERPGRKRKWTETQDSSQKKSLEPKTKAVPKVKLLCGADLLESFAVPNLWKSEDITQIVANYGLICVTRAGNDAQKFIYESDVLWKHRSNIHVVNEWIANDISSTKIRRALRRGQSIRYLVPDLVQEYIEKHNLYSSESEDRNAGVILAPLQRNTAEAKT
Sequence of UniProt Q9ULX3 (Q9ULX3 whole entry, looked up): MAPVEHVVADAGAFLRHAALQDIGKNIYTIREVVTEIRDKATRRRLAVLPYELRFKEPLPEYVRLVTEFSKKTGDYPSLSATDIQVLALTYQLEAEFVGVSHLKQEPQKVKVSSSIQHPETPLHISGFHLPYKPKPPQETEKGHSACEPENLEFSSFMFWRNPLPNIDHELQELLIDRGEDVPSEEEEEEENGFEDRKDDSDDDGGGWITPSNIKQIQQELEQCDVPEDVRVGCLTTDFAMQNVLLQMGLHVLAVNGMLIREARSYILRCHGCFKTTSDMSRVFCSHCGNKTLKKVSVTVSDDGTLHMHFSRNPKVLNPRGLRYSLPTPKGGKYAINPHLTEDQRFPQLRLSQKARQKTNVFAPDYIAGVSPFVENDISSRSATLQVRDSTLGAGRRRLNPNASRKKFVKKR

| Target | log2 fold change |
| --- | --- |
| MSTO1 (UniProt Q9BUK6) | 0.046 |
| NCAPD2 (UniProt Q15021) | 0.04 |
| MRPS26 (UniProt Q9BYN8) | 0.061 |
| NAA11 (UniProt Q9BSU3) | 0.042 |
| NME2P1 (UniProt O60361) | 0.079 |
| NMD3 (UniProt Q96D46) | 0.049 |
| MINK1 (UniProt Q8N4C8) | 0.024 |
| MORC3 (UniProt Q14149) | 0.014 |
| MKNK1 (UniProt Q9BUB5) | 0.039 |
| MKRN2 (UniProt Q9H000) | 0.046 |
| NFATC2 (UniProt Q13469) | 0.097 |
| NFATC2IP (UniProt Q8NCF5) | 0.18 |
| NOB1 (UniProt Q9ULX3) | -0.033 |
| MON1B (UniProt Q7L1V2) | 0.044 |
| NDUFA6 (UniProt P56556) | 0.121 |
| MRPS27 isoform 2 (UniProt Q92552) | 0.04 |
| NMT1 (UniProt P30419) | 0.032 |
| NR2C2AP isoform 2 (UniProt Q86WQ0) | 0.043 |
| NCOR1 (UniProt O75376) | 0.06 |
| MOB3B (UniProt Q86TA1) | 0.029 |
| PAK1 isoform 2 (UniProt Q13153) | 0.097 |
| NAA38 isoform 2 (UniProt Q9BRA0) | 0.057 |
| MITD1 (UniProt Q8WV92) | 0.022 |
| NDUFB7 (UniProt P17568) | -0.01 |
| NIPSNAP2 (UniProt O75323) | 0.008 |
| MSH3 (UniProt P20585) | 0.085 |
| OXSR1 (UniProt O95747) | 0.048 |
| NMNAT1 (UniProt Q9HAN9) | -0.055 |
| NOP58 (UniProt Q9Y2X3) | -0.151 |
| OXR1 (UniProt Q8N573) | 0.026 |

Compound: CC1=C2C(=CC=C1)N=C(N(C2=O)C3=CC=CC=C3C)CN4C=NC5=C(N=CN=C54)N
Assay: as above
Procedure, shortened: as §1

| Target | log2 fold change |
| --- | --- |
| MSTO1 (UniProt Q9BUK6) | 0.002 |
| NCAPD2 (UniProt Q15021) | 0.044 |
| MRPS26 (UniProt Q9BYN8) | -0.012 |
| NAA11 (UniProt Q9BSU3) | 0.049 |
| NME2P1 (UniProt O60361) | 0.063 |
| NMD3 (UniProt Q96D46) | 0.01 |
| MINK1 (UniProt Q8N4C8) | -0.01 |
| MORC3 (UniProt Q14149) | 0.132 |
| MKNK1 (UniProt Q9BUB5) | 0.065 |
| MKRN2 (UniProt Q9H000) | 0.143 |
| NFATC2 (UniProt Q13469) | 0.077 |
| NFATC2IP (UniProt Q8NCF5) | 0.039 |
| NOB1 (UniProt Q9ULX3) | 0.048 |
| MON1B (UniProt Q7L1V2) | 0.056 |
| NDUFA6 (UniProt P56556) | 0.104 |
| MRPS27 isoform 2 (UniProt Q92552) | 0.01 |
| NMT1 (UniProt P30419) | -0.001 |
| NR2C2AP isoform 2 (UniProt Q86WQ0) | 0.081 |
| NCOR1 (UniProt O75376) | 0.002 |
| MOB3B (UniProt Q86TA1) | 0.178 |
| PAK1 isoform 2 (UniProt Q13153) | -0.113 |
| NAA38 isoform 2 (UniProt Q9BRA0) | -0.013 |
| MITD1 (UniProt Q8WV92) | -0.326 |
| NDUFB7 (UniProt P17568) | -0.004 |
| NIPSNAP2 (UniProt O75323) | 0.036 |
| MSH3 (UniProt P20585) | 0.052 |
| OXSR1 (UniProt O95747) | 0.096 |
| NMNAT1 (UniProt Q9HAN9) | -0.088 |
| NOP58 (UniProt Q9Y2X3) | -0.063 |
| OXR1 (UniProt Q8N573) | 0.039 |
